High-throughput results: PubChem, National Center for Advancing Translational Sciences (NCATS)
IP6K1 inhibitor: inhibitors of human IP6K1; Q92551; IP6K1 kinase, ADP-Glo luminescence, 2 h; active compounds read low; activity change, % (series mostly up to about 58 µM); 140,000 compounds, 0.81% hits; AID 1645851; in the data active = activity change below about -25%; also: % is scaled to controls: 0 for no effect and ±100 for the full control effect
Target sequence (Q92551 whole entry, looked up): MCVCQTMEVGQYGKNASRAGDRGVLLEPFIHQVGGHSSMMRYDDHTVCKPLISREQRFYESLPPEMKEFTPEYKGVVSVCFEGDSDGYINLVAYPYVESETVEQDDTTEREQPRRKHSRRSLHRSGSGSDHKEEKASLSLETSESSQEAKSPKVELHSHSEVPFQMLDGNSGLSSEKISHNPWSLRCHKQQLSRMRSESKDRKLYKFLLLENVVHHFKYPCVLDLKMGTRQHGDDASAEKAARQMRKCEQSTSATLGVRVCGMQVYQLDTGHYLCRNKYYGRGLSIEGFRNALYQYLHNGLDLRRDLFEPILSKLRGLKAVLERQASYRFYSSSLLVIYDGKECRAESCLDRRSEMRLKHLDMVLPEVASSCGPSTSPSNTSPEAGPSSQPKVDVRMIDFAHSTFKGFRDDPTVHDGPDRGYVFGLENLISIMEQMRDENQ
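ADP-Glo luminescence measures ADP made by human IP6K1 during a 2 h RT reaction with ATP/IP6 (mix at 1.3 mM/130 uM); top library doses 57.5 and 19.1 uM final.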
SNCA viab count: counter-screen for SNCA expression inhibitors: cell viability; HEK-293-SNCA-luc viability, GF-AFC fluorescence, 24 h; Potency, µM (top dose mostly 57.1 µM), for the others: at the highest dose activity change, negative = cytotoxicity, hits mostly cytotoxic; 150,000 compounds, 0.12% hits; AID 1671193;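 also: potency is read from the fitted curve at half-maximal effect; 0% = DMSO-treated cells and -100% = medium-only wells without cells; nearly all actives have a fitted effect of over 30% in size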
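HEK-293-SNCA-luc cells (1500/well) plated 24 h, then exposed 24 h to a dilution series; GF-AFC added 30 min at 37C, fluorescence 405/540 nm; normalised to medium-only and DMSO wells, Hill fit.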
KDM5B inh: blocks human KDM5B histone demethylase activity; KDM5B demethylase, FDH-coupled NADH fluorescence (FDH is formaldehyde dehydrogenase); Potency, µM (doses to about 57.7 µM), hits mostly inhibitors; 220,000 compounds, 2.6% hits; AID 1347165; also: potency is read from the fitted curve at half-maximal effect; 0% is about no effect; nearly all actives have a fitted effect of over 70% in size
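KDM5BΔAP (200 nM final) in 50 mM HEPES pH 7.5, 0.01% Tween-20 was preincubated 10 min at RT with compound over a concentration range. Substrate mix (H3K4me3 12.5 µM, α-KG 25 µM, Fe²⁺, ascorbate, NAD⁺, FDH) was added, and NADH fluorescence change over 30 min gave dose-response curves.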
SNCA expr inh: SNCA gene expression inhibition; 140,000 compounds, 0.17% hits; AID 1671194; Potency, µM (doses to about 57.2 µM), without a hit: at the top dose activity change, negative = inhibition, hits mostly inhibitors; HEK-293 SNCA-luciferase knock-in, luminescence, 24 h;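 also: potency is read from the fitted curve at half-maximal effect; plate controls were DMSO cells for no effect and cell-free wells for full effect; nearly all actives have a fitted effect of over 45% in size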
* marks the source's active call; other numbers are inactive results; i = inactive; ? = inconclusive; . = no result shown; [ ] = remark or other dose. This is a sample that favours compounds with a hit; in the whole collection about 3% have one here. Unless noted, calls follow the shape of the dose curve; as a rule, active = well fitted curve in the direction sought with a large enough effect; inconclusive = small, poorly fitted or top-dose-only effect, or another doubt; inactive = no such curve, though single readings can be large; an effect the other way counts as inactive or inconclusive.

SMILES | IP6K1 inhibitor | SNCA viab count | KDM5B inh | SNCA expr inh
CN(C)C(=O)c1ccc2nccn2c1 | -7.7 | 2.3%[87.6 µM] | 126µM* | -16.1%[87.6 µM]
O=C(CC[C@@H]1CNC(=O)[C@@H]2C[C@H](NCc3ccccn3)CN12)NCc1ccccc1 | -7.4 | -12.3%[87.6 µM] | 25.1µM* | -14.8%[87.6 µM]
CCc1ccc(-c2csc(NC3OC(=O)c4c3ccc(OC)c4OC)n2)cc1 (stereo not drawn) | . | . | i | .
CCC(CCNC(=O)c1cc(C)nc2ccccc12)NC(=O)c1cc(C)nc2ccccc12 (stereo not drawn) | . | . | i | .
COc1cccc(-c2nc(N3CCOCC3)cc3c2CN(C)C3=O)c1OC | 9.7 | ? | 39.8µM* | 0.2%[87.6 µM]
COCCNC(=O)c1nc(-c2ccccc2OC)c2cnccn12 | 0.0 | 21.1%[87.6 µM] | 31.6µM* | 12.2%[87.6 µM]
CC(C)NC(=O)c1nc(-c2ccc(Cl)cc2Cl)c2cnccn12 | -10.9 | 0.0% | 79.4µM* | -28.2%
Cc1ccccc1NC(=O)c1ccc2c(Cl)c3c(nc2c1)CCCC3 | . | . | i | .
CSc1ccc(-c2nc(CN3CCN(C(=O)N(C)C)CC3)c(C)o2)cc1 | -2.1 | -0.8% | ? | 33.4%
Cc1noc(C)c1-c1nc(N2CCN(C)CC2)c2ccccc2n1 | . | -23.4% | . | 6.8%
COc1ccccc1-c1cnc(Nc2ccc(Cl)cn2)c2c1CCO2 | -9.3 | 7.9%[87.6 µM] | 35.5µM* | 35.3%[87.6 µM]
CNC(=O)[C@@H](Cc1ccccc1)N1CCC[C@H]1C(=O)NCc1cccnc1 | 2.9 | 3.3%[87.6 µM] | i | 1.1%[87.6 µM]
Cc1ccc(C(=O)C(C)OC(=O)c2c(C)noc2C)cc1 (stereo not drawn) | . | . | i | .
Cc1ccc(C(=O)C(C)OC(=O)CCc2c[nH]c3ccccc23)cc1 (stereo not drawn) | . | . | i | .
Cc1cccc(OCC(=O)N2CCC3(CC2)CN(c2ncccn2)CC3CO)c1 (stereo not drawn) | -4.8 | 9.8% | 20µM* | 8.5%
CCn1ccnc1CN1CCCC12CCN(c1ccc(C(F)(F)F)cn1)CC2 | 13.2 | -16.1% | 20µM* | -9.2%
CCOc1ccc(C(=O)N2CCCC3(C2)Nc2cccnc2NC3=NC2CCCC2)cc1 (stereo not drawn) | 0.0 | ? | 31.6µM* | -23.7%
O=C(Nc1ccc2ncnc(N3CCCCC3)c2c1)c1cncc(Br)c1 | 12.7 | -0.5% | 28.2µM* | 4.8%
O=[S+]1([O-])CCN(Cc2ccc(-c3cnc4c(OCc5ccccc5)nccn34)cc2)CC1 | 8.0 | -9.9% | 22.4µM* | 8.7%
Cc1ccc(-c2ccc3nnc(CNC(=O)c4cc(F)ccc4Cl)n3n2)cc1 | -14.2 | -5.9% | 12.6µM* | 1.3%
COc1ccc(C(=O)NCc2nnc3ccc(-c4ccc(Cl)cc4)nn23)c(OC)c1 | 19.2 | -2.6% | i | 1.8%
O=C(C1CCCN(Cc2cccc(-c3cccs3)c2)C1)N1CCCC1 (stereo not drawn) | 2.4 | 3.3%[87.6 µM] | . | 0.4%[87.6 µM]
O=C(NCc1ccc(Cl)cc1)C1CC(=O)N(c2n[nH]c3cccc(F)c23)C1 (stereo not drawn) | -14.2 | 11.0% | 20µM* | 9.5%
O=C(c1cccnc1N1CC2CC(C1)[C@H]1CCCC(=O)N1C2)N1CC=C(c2ccccc2)CC1 (stereo partly drawn) | 4.7 | -4.7% | 31.6µM* | 15.1%
CCNC(=O)NC(=O)CN(Cc1ccc(C)cc1)C1CC1 | . | . | i | .
SMILES | IP6K1 inhibitor | SNCA viab count | KDM5B inh | SNCA expr inh
COc1ccc(CN2CCNc3cnc(Nc4ccccc4)cc3C2)cc1 | -20.1 | -1.7%[87.6 µM] | 35.5µM* | -15.4%[87.6 µM]
CCn1nc(C(=O)N2CC(C(=O)N3CCOCC3)Oc3ccccc32)c2ccccc2c1=O (stereo not drawn) | . | . | i | .
COc1ccc(C(=O)Oc2ccc(C)cc2C(=O)/C=C/c2ccc(F)cc2)cc1 | . | . | i | .
CCc1noc(-c2cccn3c(CNC(=O)c4ccc(C)c(F)c4)nnc23)n1 | 4.3 | -6.9% | ? | ?
Cc1cc2ccccc2n1CC(=O)NC1CCN(C(=O)C(C)C)CC1 | . | . | i | .
COc1cccc(C(=O)NC2CCN(c3nnc4ccccn34)CC2)c1 | 7.9 | -2.1% | 28.2µM* | 14.7%
C1=C(c2nc(-c3cccc4[nH]ncc34)cc3c2ccn3Cc2cccnc2)CCOC1 | -14.4 | ? | i | -1.7%[87.6 µM]
Cc1nnc(-c2cc(N3CCN(c4ccccn4)CC3)ccn2)n1-c1ccccc1 | -7.8 | 5.2%[87.6 µM] | i | -22.0%[87.6 µM]
COCCCNC(=O)c1ccc(Cn2ccn3nc4c(c3c2=O)CCCC4)cc1 | -3.2 | -9.9% | i | 9.3%
c1ccc(-n2cc(CN3CCCCC3c3ccccn3)nn2)cc1 (stereo not drawn) | -16.1 | -7.3% | 28.2µM* | 16.7%
Cc1nc2cc(NS(=O)(=O)c3ccc(C(C)(C)C)cc3)ccc2o1 | . | . | i | .
Cc1ccccc1C(=O)N1C2CCCC1CC(=O)C2 | 5.9 | 6.8%[87.6 µM] | i | 2.6%[87.6 µM]
Cc1cccc(-n2nc(-c3c(C)nc4scc(CC(=O)NC(C)C)n4c3=O)cc2C)c1C | 10.2 | -0.4% | 25.1µM* | -5.5%
